Laboratory results from PubChem BioAssay AID1159580 (chemical genetic matrix, 2015).
Several values for one entry are separate records, joined by “and”; a condition that tells them apart may be missing. Identical values can stand only once. The campaign covered roughly 5,500 compounds. About 2,000 (36%) were called active. Inconclusive results (about 18%) are left out. No stated cut-off is given here; in the data, active means normalized growth mostly below about 0.91 (no sharp cut-off); inconclusive means no clear call, values can overlap the other calls; inactive means mostly above about 0.92. The list shows a part of the results.

Experiment: chemical genetic growth profiling, strain panel (AID 1159580);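 further: tested at 20 µM; growth read once vehicle control cultures reached saturation at 30 °C; 1 = growth at the plate median or of vehicle wells; lower values mean less growth of the strain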
Settings: S. cerevisiae deletion strains, growth OD

Measured: normalized growth

COc1cc([C@@H]2c3cc4c(cc3[C@H](OC(C)=O)[C@H]3COC(=O)[C@@H]23)OCO4)cc(OC)c1OC
inactive: locus YAL021C, strain ccr4, hits give low values 1.01 | locus YAL026C, strain drs2, hits give low values 0.991 | locus YAL030W, strain snc1, hits give low values 1.01 | locus YBL061C, strain skt5, hits give low values 1.01 | locus YBR009C, strain hhf1, hits give low values 0.996 | locus YBR021W, strain FUR4, hits give low values 1.01 | locus YBR023C, strain chs3, hits give low values 1.01 | locus YBR171W, strain sec66, hits give low values 1 | locus YBR229C, strain ROT2, hits give low values 1.01 | locus YBR231C, strain swc5, hits give low values 1.01 | locus YBR279W, strain paf1, hits give low values 1 | locus YCL011C, strain gbp2, hits give low values 1 | locus YCL016C, strain dcc1, hits give low values 1 | locus YCL029C, strain bik1, hits give low values 1.01 | locus YCL069W, strain vba3, hits give low values 1 | locus YCR088W, strain abp1, hits give low values 0.982 | locus YDL005C, strain med2, hits give low values 1 | locus YDL035C, strain GPR1, hits give low values 1.02 | locus YDL040C, strain nat1, hits give low values 1 | locus YDL074C, strain BRE1, hits give low values 1.02 | locus YDL101C, strain DUN1, hits give low values 1.01 | locus YDL185W, strain tfp1, hits give low values 1.03 | locus YDL192W, strain arf1, hits give low values 1.04 | locus YDR001C, strain nth1, hits give low values 0.99 | locus YDR069C, strain doa4, hits give low values 1.01 | locus YDR101C, strain arx1, hits give low values 1.01 | locus YDR137W, strain rgp1, hits give low values 1.03 | locus YDR150W, strain NUM1, hits give low values 1.01 | locus YDR159W, strain sac3, hits give low values 1.01 | locus YDR162C, strain NBP2, hits give low values 1.01 | locus YDR195W, strain ref2 0.972 | locus YDR297W, strain sur2, hits give low values 1.01 | locus YDR318W, strain mcm21, hits give low values 1.02 | locus YDR334W, strain swr1, hits give low values 0.969 | locus YDR335W, strain msn5, hits give low values 1.01 | locus YDR388W, hits give low values 1.02 | locus YDR392W, strain spt3, hits give low values 0.998 | locus YDR502C, strain sam2, hits give low values 1.01 | locus YEL003W, strain gim4, hits give low values 0.998 | locus YEL037C, strain rad23, hits give low values 0.985 | locus YEL061C, strain CIN8 (second series), hits give low values 0.98 | locus YEL061C, strain CIN8, hits give low values 1.01 | locus YER015W, strain faa2, hits give low values 1.01 | locus YER016W, strain bim1, hits give low values 1.01 | locus YER110C, hits give low values 1.02 | locus YER111C, strain swi4, hits give low values 1.01 | locus YER155C, strain BEM2 (second series), hits give low values 1.01 | locus YER155C, strain BEM2, hits give low values 0.998 | locus YER167W, strain BCK2, hits give low values 1.02 | locus YFR010W, strain ubp6, hits give low values 0.98 | locus YGL078C, strain dbp3, hits give low values 1.03 | locus YGL086W, strain mad1, hits give low values 1.01 | locus YGL167C, strain pmr1, hits give low values 1 | locus YGL173C, strain kem1, hits give low values 1.01 | locus YGL227W, strain vid30, hits give low values 0.994 | locus YGL240W, strain doc1, hits give low values 1.01 | locus YGL248W, strain PDE1, hits give low values 1.01 | locus YGL253W, strain hxk2, hits give low values 1 | locus YGR078C, strain PAC10, hits give low values 1.02 | locus YGR135W, strain pre9, hits give low values 1.03 | locus YGR252W, strain gcn5, hits give low values 1.01 | locus YHR013C, strain ard1, hits give low values 1.01 | locus YHR027C, strain rpn1, hits give low values 0.993 | locus YHR030C, strain SLT2, hits give low values 1.01 and 0.979 | locus YHR079C, strain IRE1 (second series), hits give low values 1.03 | locus YHR079C, strain IRE1, hits give low values 0.985 | locus YHR094C, strain hxt1, hits give low values 1.03 | locus YHR129C, strain ARP1, hits give low values 1.01 | locus YHR142W, strain chs7, hits give low values 0.995 | locus YHR200W, strain rpn10, hits give low values 1.04 | locus YIL066C, strain RNR3, hits give low values 1.02 | locus YIL073C, strain SPO22, hits give low values 1.07 | locus YIL125W, strain kgd1, hits give low values 1.01 | locus YIR030C, strain dcg1, hits give low values 1.01 | locus YJL092W, strain hpr5, hits give low values 0.986 | locus YJL095W, strain BCK1 (second series), hits give low values 0.999 | locus YJL095W, strain BCK1, hits give low values 1.01 and 1.04 | locus YJL115W, strain asf1, hits give low values 0.993 | locus YJL129C, strain trk1, hits give low values 1.01 | locus YJL134W, strain LCB3, hits give low values 1.01 | locus YJL154C, strain vps35, hits give low values 0.978 | locus YJL164C, strain tpk1, hits give low values 1.01 | locus YJL166W, strain qcr8, hits give low values 1.02 | locus YJL168C, strain set2, hits give low values 1.02 | locus YJL187C, strain SWE1 (second series), hits give low values 1.02 | locus YJR043C, strain POL32, hits give low values 1.01 | locus YJR066W, strain TOR1, hits give low values 0.931 | locus YKL009W, strain mrt4, hits give low values 0.999 | locus YKL068W, hits give low values 1.01 | locus YKL085W, strain MDH1 (second series), hits give low values 1 | locus YKL085W, strain MDH1, hits give low values 1 | locus YKL160W, strain elf1, hits give low values 1.01 | locus YKL190W, strain CNB1, hits give low values 1.01 | locus YKR001C, strain vps1, hits give low values 1.03 | locus YKR026C, strain gcn3, hits give low values 0.997 | locus YKR091W, strain srl3, hits give low values 1 | locus YLL001W, strain dnm1, hits give low values 0.991 | locus YLL026W, hits give low values 1.01 | locus YLL041C, strain sdh2, hits give low values 0.997 | locus YLR027C, strain aat2, hits give low values 1 | locus YLR039C, strain RIC1, hits give low values 1.01 | locus YLR058C, strain SHM2, hits give low values 1.01 | locus YLR102C, strain apc9, hits give low values 1.03 | locus YLR113W, strain HOG1, hits give low values 1.08 | locus YLR221C, strain rsa3, hits give low values 1.01 | locus YLR258W, strain gsy2, hits give low values 1.01 | locus YLR262C, strain YPT6 (second series), hits give low values 0.956 | locus YLR262C, strain YPT6, hits give low values 1.07 | locus YLR268W, strain sec22, hits give low values 1.01 | locus YLR320W, strain mms22, hits give low values 1.01 | locus YLR330W, strain CHS5, hits give low values 1.01 | locus YLR342W, strain FKS1 (second series), hits give low values 1.02 | locus YLR342W, strain FKS1, hits give low values 1 | locus YLR357W, strain rsc2, hits give low values 0.973 | locus YLR370C, strain arc18, hits give low values 1.02 | locus YLR371W, strain rom2, hits give low values 1.02 | locus YLR384C, strain iki3, hits give low values 0.994 | locus YLR418C, strain cdc73, hits give low values 1.03 | locus YML016C, strain PPZ1, hits give low values 1.01 | locus YML032C, strain rad52, hits give low values 1.02 | locus YML120C, strain ndi1, hits give low values 1.01 | locus YML124C, strain tub3, hits give low values 1.02 | locus YMR058W, strain fet3, hits give low values 1 | locus YMR078C, strain ctf18, hits give low values 1.05 | locus YMR125W, strain sto1, hits give low values 0.986 | locus YMR129W, hits give low values 1 | locus YMR205C, strain PFK2, hits give low values 0.995 | locus YMR223W, strain ubp8, hits give low values 1.03 | locus YMR231W, strain pep5, hits give low values 1 | locus YMR263W, strain SAP30, hits give low values 1.01 | locus YMR307W, strain GAS1, hits give low values 1.04 | locus YNL067W, strain RPL9B, hits give low values 1.02 | locus YNL071W, strain lat1, hits give low values 0.991 | locus YNL183C, strain NPR1, hits give low values 0.972 | locus YNL209W, strain ssb2, hits give low values 0.989 | locus YNL233W, strain BNI4, hits give low values 1.01 | locus YNL248C, strain rpa49, hits give low values 0.961 | locus YNL250W, strain rad50, hits give low values 1.03 | locus YNL271C, strain bni1, hits give low values 1.02 | locus YNL298W, strain CLA4, hits give low values 1.02 | locus YNL307C, strain MCK1, hits give low values 1.02 | locus YNL322C, strain KRE1 (second series), hits give low values 1 | locus YNL322C, strain KRE1, hits give low values 1.01 | locus YNR049C, strain mso1, hits give low values 0.993 | locus YNR052C, strain pop2, hits give low values 1.03 | locus YOL006C, strain TOP1, hits give low values 1.07 | locus YOL012C, strain htz1 0.847 | locus YOL147C, strain pex11, hits give low values 1.01 | locus YOR001W, strain rrp6, hits give low values 0.987 | locus YOR061W, strain CKA2, hits give low values 1.01 | locus YOR069W, strain VPS5, hits give low values 1.01 | locus YOR070C, strain gyp1, hits give low values 1.01 | locus YOR080W, strain dia2, hits give low values 1 | locus YOR083W, strain WHI5, hits give low values 1.01 | locus YOR106W, strain vam3, hits give low values 1 | locus YOR136W, strain idh2, hits give low values 1.02 | locus YOR144C, strain elg1, hits give low values 1.01 | locus YOR184W, strain ser1, hits give low values 1.03 | locus YOR231W, strain MKK1, hits give low values 0.986 | locus YOR265W, strain rbl2, hits give low values 1 | locus YOR270C, strain vph1, hits give low values 0.847 | locus YOR290C, strain snf2, hits give low values 1.01 | locus YOR316C, strain cot1, hits give low values 1.01 | locus YPL051W, strain arl3, hits give low values 1.03 | locus YPL078C, strain atp4, hits give low values 0.978 | locus YPL106C, strain sse1, hits give low values 1.01 | locus YPL240C, strain hsp82, hits give low values 0.993 | locus YPL241C, strain CIN2, hits give low values 1.02 | locus YPL256C, strain CLN2, hits give low values 1 | locus YPR119W, strain clb2, hits give low values 1.04 | locus YPR141C, strain kar3, hits give low values 1.03 | locus YPR163C, strain tif3, hits give low values 1.03 | locus YPR167C, strain met16, hits give low values 1.01 | strain wtn01, hits give low values 1.03
